Test results published in the supplement of paper PMC8728848.
This is one part of a sample in which the strongest signals are shown more often than they occur.

What was measured:
Assay in all cases: glycan array binding signal (z-score within array); higher = stronger binding
Conditions in all cases: glycan notation: IUPAC condensed, linker removed
[1] = biological target: Fuc(a1-2)Gal(b1-3)GalNAc(b1-3)Gal
How it was run: (§1)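 The Consortium for Functional Glycomics database supplied 3228 glycan arrays, of which those lacking an available protein sequence were dropped. The binding signal, a within-array Z-score, was averaged across arrays of the same protein sequence and across linkers. Negative scores can be read as non-binding.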

[2] = biological target: Fuc(a1-2)Gal(b1-4)GlcNAc(b1-2)Man(a1-3)[Fuc(a1-2)Gal(b1-4)GlcNAc(b1-2)Man(a1-6)]Man(b1-4)GlcNAc(b1-4)GlcNAc
How it was run: as §1

[3] = biological target: Fuc(a1-2)Gal(b1-4)[Fuc(a1-3)]GlcNAc
How it was run: as §1

[4] = biological target: Fuc(a1-2)[GalNAc(a1-3)]Gal(b1-3)GlcNAc(b1-2)Man(a1-3)[Fuc(a1-2)[GalNAc(a1-3)]Gal(b1-3)GlcNAc(b1-2)Man(a1-6)]Man(b1-4)GlcNAc(b1-4)GlcNAc
How it was run: as §1

[5] = biological target: Fuc(a1-2)[GalNAc(a1-3)]Gal(b1-4)Glc
How it was run: as §1

[6] = biological target: Fuc(a1-3)[Gal(b1-4)]Glc6S
How it was run: as §1

[7] = biological target: Fuc(a1-3)[Gal(b1-4)]GlcNAc(b1-4)Gal(b1-4)[Fuc(a1-3)]GlcNAc(b1-4)Gal(b1-4)[Fuc(a1-3)]GlcNAc
How it was run: as §1

[8] = biological target: Fuc(a1-3)[Gal3S(b1-4)]Glc6S
How it was run: as §1

[9] = biological target: Fuc(a1-3)[Gal3S(b1-4)]GlcNAc
How it was run: as §1

[10] = biological target: Gal(b1-3)GalNAc(a1-3)[Fuc(a1-2)]Gal(b1-4)Glc
How it was run: as §1

[11] = biological target: Gal(b1-3)[Fuc(a1-4)]GlcNAc
How it was run: as §1

[12] = biological target: Gal(b1-3)[Fuc(a1-4)]GlcNAc(b1-2)Man(a1-3)[Gal(b1-3)[Fuc(a1-4)]GlcNAc(b1-2)Man(a1-6)]Man(b1-4)GlcNAc(b1-4)GlcNAc
How it was run: as §1

[13] = biological target: Gal(b1-4)GlcNAc(b1-3)Gal(b1-3)GlcNAc
How it was run: as §1

Gal3S4S(b1-4)GlcNAc = biological target: Gal3S4S(b1-4)GlcNAc
How it was run: as §1

GalNAc(b1-4)GlcNAc = biological target: GalNAc(b1-4)GlcNAc
How it was run: as §1

[14] = biological target: GlcNAc(a1-4)Gal(b1-3)GlcNAc
How it was run: as §1

[15] = biological target: GlcNAc(a1-4)Gal(b1-4)GalNAc
How it was run: as §1

[16] = biological target: GlcNAc(a1-4)Gal(b1-4)GlcNAc(b1-3)Gal(b1-4)Glc
How it was run: as §1

[17] = biological target: GlcNAc(a1-4)Gal(b1-4)GlcNAc(b1-3)Gal(b1-4)[Fuc(a1-3)]GlcNAc(b1-3)Gal(b1-4)[Fuc(a1-3)]GlcNAc
How it was run: as §1

GlcNAc(b1-4)GlcNAc = biological target: GlcNAc(b1-4)GlcNAc
How it was run: as §1

[18] = biological target: Man(a1-2)Man(a1-2)Man(a1-6)[Man(a1-3)]Man
How it was run: as §1

[19] = biological target: Man(a1-2)Man(a1-3)[Man(a1-2)Man(a1-6)]Man
How it was run: as §1

[20] = biological target: Man(a1-2)Man(a1-3)[Man(a1-2)Man(a1-6)]Man(a1-6)[Man(a1-2)Man(a1-2)Man(a1-3)]Man
How it was run: as §1

[21] = biological target: Neu5Ac(a2-3)Gal(b1-4)GlcNAc(b1-2)Man(a1-3)[Neu5Ac(a2-6)Gal(b1-4)GlcNAc(b1-2)Man(a1-6)]Man(b1-4)GlcNAc(b1-4)GlcNAc
How it was run: as §1

[22] = biological target: Neu5Ac(a2-3)Gal(b1-4)GlcNAc(b1-6)[Neu5Ac(a2-3)Gal(b1-3)]GalNAc
How it was run: as §1

[23] = biological target: Neu5Ac(a2-3)Gal(b1-4)[Fuc(a1-3)]GlcNAc(b1-3)Gal
How it was run: as §1

[24] = biological target: Neu5Ac(a2-3)Gal(b1-4)[Fuc(a1-3)]GlcNAc(b1-3)Gal(b1-4)GlcNAc
How it was run: as §1

[25] = biological target: Neu5Ac(a2-3)GalNAc(b1-4)GlcNAc
How it was run: as §1

[26] = biological target: Neu5Ac(a2-3)[GalNAc(b1-4)]Gal(b1-4)Glc
How it was run: as §1

Neu5Ac(a2-6)Gal(b1-4)Glc = biological target: Neu5Ac(a2-6)Gal(b1-4)Glc
How it was run: as §1

[27] = biological target: Neu5Ac(a2-6)Gal(b1-4)GlcNAc(b1-2)Man(a1-3)Man(b1-4)GlcNAc(b1-4)GlcNAc
How it was run: as §1

[28] = biological target: Neu5Ac(a2-6)Gal(b1-4)GlcNAc(b1-2)Man(a1-3)[GlcNAc(b1-2)Man(a1-6)]Man(b1-4)GlcNAc(b1-4)GlcNAc
How it was run: as §1

B1: Neuropilin-2 (Homo sapiens), O60462 (protein)
chain: MDMFPLTWVFLALYFSRHQVRGQPDPPCGGRLNSKDAGYITSPGYPQDYPSHQNCEWIVYAPEPNQKIVLNFNPHFEIEKHDCKYDFIEIRDGDSESADLLGKHCGNIAPPTIISSGSMLYIKFTSDYARQGAGFSLRYEIFKTGSEDCSKNFTSPNGTIESPGFPEKYPHNLDCTFTILAKPKMEIILQFLIFDLEHDPLQVGEGDCKYDWLDIWDGIPHVGPLIGKYCGTKTPSELRSSTGILSLTFHTDMAVAKDGFSARYYLVHQEPLENFQCNVPLGMESGRIANEQISASSTYSDGRWTPQQSRLHGDDNGWTPNLDSNKEYLQVDLRFLTMLTAIATQGAISRETQNGYYVKSYKLEVSTNGEDWMVYRHGKNHKVFQANNDATEVVLNKLHAPLLTRFVRIRPQTWHSGIALRLELFGCRVTDAPCSNMLGMLSGLIADSQISASSTQEYLWSPSAARLVSSRSGWFPRIPQAQPGEEWLQVDLGTPKTVKGVIIQGARGGDSITAVEARAFVRKFKVSYSLNGKDWEYIQDPRTQQPKLFEGNMHYDTPDIRRFDPIPAQYVRVYPERWSPAGIGMRLEVLGCDWTDSKPTVETLGPTVKSEETTTPYPTEEEATECGENCSFEDDKDLQLPSGFNCNFDFLEEPCGWMYDHAKWLRTTWASSSSPNDRTFPDDRNFLRLQSDSQREGQYARLISPPVHLPRSPVCMEFQYQATGGRGVALQVVREASQESKLLWVIREDQGGEWKHGRIILPSYDMEYQIVFEGVIGKGRSGEIAIDDIRISTDVPLENCMEPISAFAGENFKVDIPEIHEREGYEDEIDDEYEVDWSNSSSATSGSGAPSTDKEKSWLYTLDPILITIIAMSSLGVLLGATCAGLLLYCTCSYSGLSSRSCTTLENYNFELYDGLKHKVKMNHQKCCSEA
[1]
  glycan array binding signal (z-score): 1.26
[2]
  glycan array binding signal (z-score): 3.21
[3]
  glycan array binding signal (z-score): 0.117
[4]
  glycan array binding signal (z-score): -0.324
[5]
  glycan array binding signal (z-score): -0.637
[6]
  glycan array binding signal (z-score): 0.81
[7]
  glycan array binding signal (z-score): -0.508
[8]
  glycan array binding signal (z-score): 6.67
[9]
  glycan array binding signal (z-score): 0.282
[10]
  glycan array binding signal (z-score): -0.835
[11]
  glycan array binding signal (z-score): 0.255
[12]
  glycan array binding signal (z-score): 5.64
[13]
  glycan array binding signal (z-score): -0.249
Gal3S4S(b1-4)GlcNAc
  glycan array binding signal (z-score): -0.032
GalNAc(b1-4)GlcNAc
  glycan array binding signal (z-score): -0.284
[14]
  glycan array binding signal (z-score): 1.66
[15]
  glycan array binding signal (z-score): 6.59
[16]
  glycan array binding signal (z-score): 1.04
[17]
  glycan array binding signal (z-score): 10.4
GlcNAc(b1-4)GlcNAc
  glycan array binding signal (z-score): -0.129
[18]
  glycan array binding signal (z-score): -0.323
[19]
  glycan array binding signal (z-score): -0.496
[20]
  glycan array binding signal (z-score): -0.552
[21]
  glycan array binding signal (z-score): -0.501
[22]
  glycan array binding signal (z-score): -0.664
[23]
  glycan array binding signal (z-score): -0.587
[24]
  glycan array binding signal (z-score): 3.79
[25]
  glycan array binding signal (z-score): 0.369
[26]
  glycan array binding signal (z-score): -0.339
Neu5Ac(a2-6)Gal(b1-4)Glc
  glycan array binding signal (z-score): 0.038
[27]
  glycan array binding signal (z-score): -0.201
[28]
  glycan array binding signal (z-score): -0.609
